# Data reported in the supplement of paper PMC12494721.
# Counter-ions that a name gives are not always drawn.
# Tested on: Clostridium sporogenes DSM 1664
# Test: growth (OD595) fold change vs plate DMSO controls (fold change (ratio)); higher = more growth
# Settings: incubation time: 27 h, anaerobic, 37 °C
# Summary of the method: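 To obtain OD, 595 nm absorbance readings were blank-subtracted, corrected for compound background using 20 µM compound solutions in water, and multiplied by a calibration factor of 5. They came from 96-well mGAM cultures grown anaerobically for 27 h at 37 °C and shaken before reading. Growth is the fold change relative to the median of plate DMSO controls. Two biological replicates were averaged, and fold changes above 1.5 were set to NA.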
row,Compound,growth
1,CN(C(=O)CN(CCO)CC(=O)N(C)C(C)(C)Cc1ccccc1)C(C)(C)Cc1ccccc1 [Oxethazaine] (20 µM),1.23
2,CCCCC(CC)CN1C(=O)[C@@H]2[C@H](C1=O)[C@@H]1C=C[C@H]2C1 (mixture of isomers) (20 µM),1.03
3,CC(=O)OCC1=C(C(=O)O)N2C(=O)[C@@H](NC(=O)Cc3cccs3)[C@H]2SC1 [Cephalothin sodium salt] (20 µM),0
4,Cc1cc(CC(=O)O)n(C)c1C(=O)c1ccc(Cl)cc1 [Zomepirac sodium salt] (20 µM),1.21
5,CC(CNC1CCCCC1)OC(=O)c1ccccc1 (configuration not stated) [Hexylcaine hydrochloride] (20 µM),1
6,CC(C)n1c(/C=C/C(O)CC(O)CC(=O)O)c(-c2ccc(F)cc2)c2ccccc21 (configuration not stated) [Fluvastatin sodium salt] (20 µM),0.95
7,CCCc1cc(=O)[nH]c(=S)[nH]1 [Propylthiouracil] (20 µM),0.934
8,CC(=O)Nc1ccc(OCC(O)CNC(C)C)cc1 (configuration not stated) [Practolol] (20 µM),0.924
9,C[C@@H]1O[C@@H](O[C@H]2[C@H](Oc3cc(O)c(C(=O)CCc4ccc(O)cc4)c(O)c3)O[C@H](CO)[C@@H](O)[C@@H]2O)[C@H](O)[C@H](O)[C@H]1O [Naringin Dihydrochalcone] (50 µM),1.1
10,Nc1cc(-c2ccncc2)c[nH]c1=O [Amrinone] (20 µM),1.17
11,CC#CCn1c(N2CCC[C@@H](N)C2)nc2c1c(=O)n(Cc1nc(C)c3ccccc3n1)c(=O)n2C [Linagliptin] (20 µM),1.01
12,CCOc1ccc2c(c1)C(C)=CC(C)(C)N2 [Ethoxyquin] (20 µM),0.801
13,Cn1c(=O)c2c(ncn2C)n(C)c1=O [Caffeine] (20 µM),1.15
14,C[C@]12CC[C@@H]3c4ccc(O)cc4CC[C@H]3[C@@H]1CC[C@@H]2O [Estradiol-17 beta] (20 µM),1.22
15,CC(=O)OCC(=O)[C@@]12OC3(CCCC3)O[C@@H]1C[C@H]1[C@@H]3CCC4=CC(=O)C=C[C@]4(C)[C@@]3(F)[C@@H](O)C[C@@]12C [Amcinonide] (20 µM),1.12
16,OCCN1CCN(CCCN2c3ccccc3C=Cc3ccccc32)CC1 [Opipramol dihydrochloride] (20 µM),1.12

row,Compound,growth
1,CC(C)[N+](C)(CCOC(=O)C1c2ccccc2Oc2ccccc21)C(C)C [Propantheline bromide] (20 µM),1.03
2,C[C@H](O)[C@H](O)[C@H]1CNc2[nH]c(N)nc(=O)c2N1 [Sapropterin dihydrochloride] (20 µM),1.12
3,CCN(CC)CCNC(=O)c1cc(S(C)(=O)=O)ccc1OC [Tiapride hydrochloride] (20 µM),0.729
4,CNCCCN1c2ccccc2CCc2ccccc21 [Desipramine hydrochloride] (20 µM),0.96
5,COc1ccccc1OCC(O)CN1CCN(CC(=O)Nc2c(C)cccc2C)CC1 (configuration not stated) [Ranolazine] (20 µM),1.13
6,CC(=O)c1ccc2c(c1)N(CCCN1CCC(CCO)CC1)c1ccccc1S2 [Piperacetazine] (20 µM),0.454
7,Cn1cc(C(=O)Nc2ccc(F)cc2-c2ccc(Cl)c(Cl)c2)c(C(F)F)n1 (20 µM),1.12
8,Nc1nc(=O)[nH]cc1F [Flucytosine] (20 µM),1.01
9,O=c1oc2cc(O)ccc2s1 [Tioxolone] (20 µM),1.04
10,CCN1C(=O)NC(c2ccccc2)C1=O (configuration not stated) [Ethotoin] (20 µM),0.983
11,C=C1/C(=C\C=C2/CCC[C@]3(C)[C@@H]([C@H](C)/C=C/[C@@H](O)C4CC4)CC[C@@H]23)C[C@@H](O)C[C@@H]1O [Calcipotriene] (20 µM),1.07
12,COc1ccc([C@@H]2Sc3ccccc3N(CCN(C)C)C(=O)[C@@H]2OC(C)=O)cc1 [Diltiazem hydrochloride] (20 µM),1.13
13,N#Cc1ccc(C(c2ccc(C#N)cc2)n2cncn2)cc1 [Letrozole] (20 µM),1.05
14,Clc1ccc(CSC(Cn2ccnc2)c2ccc(Cl)cc2Cl)cc1 (configuration not stated) [Sulconazole nitrate] (20 µM),0.862
15,NC(=O)c1ncn([C@@H]2O[C@H](CO)[C@@H](O)[C@H]2O)n1 [Ribavirin] (20 µM),1.13
16,CC(C)NCC(O)c1cc(O)cc(O)c1 (configuration not stated) [Metaproterenol sulfate] (20 µM),0.982
